The source of these data is PubChem BioAssay (EPA / NIEHS).

Active and inactive are the calls of the source. How the source made its calls: active means hit-call score of the fitted dose curve at least 0.9, where 1 is the maximum; inactive means score below 0.9.

The nature of assay [1]: ATG_CRE_CIS: Attagene CIS-FACTORIAL HepG2 Assay for human cAMP Responsive Element (CRE) binding protein 3 (AID 2282926). The settings on record: HepG2 CRE cis-reporter, Attagene multiplexed mRNA; actives raise or lower the signal. In a few lines:
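We dosed HepG2 cells bearing multiple cis-promoter reporter units for 24 h and measured reporter mRNA by RT-PCR with capillary electrophoresis detection. Bidirectional concentration-response fitting used DMSO as negative control.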

The target in assay [2] is CCAAT/enhancer-binding protein beta (Homo sapiens) (UniProt P17676). Put plainly: ATG_C_EBP_CIS: Attagene CIS-FACTORIAL HepG2 Assay for human CCAAT/Enhancer Binding Protein (C/EBP) beta (AID 2282927). The settings on record: HepG2 Attagene cis-factorial transcription factor reporter; actives raise or lower the signal. In a few lines:
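Chemical-treated HepG2 cells (24 h) bearing cis-regulated reporter constructs were processed for total RNA, then reverse transcription, PCR amplification, fluorescent primer extension and fragment analysis; gain- and loss-of-signal were fitted against DMSO.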

The nature of assay [3]: ATG_CMV_CIS: Attagene CIS-FACTORIAL HepG2 Assay for human CMV (Internal Marker) (AID 2282928).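 Further: endpoint acts as a background internal control marker rather than a target.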 The settings on record: HepG2 CMV promoter reporter, transcription factor profiling; actives raise or lower the signal. In a few lines:
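CMV internal-marker background readout in transiently transfected HepG2 cells bearing cis-regulated reporter units. Reporter mRNA is measured 24 h after dosing by RT-PCR and capillary electrophoresis, with bidirectional fitting against DMSO.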

Assay [4] can be described thus: ATG_DR4_LXR_CIS: Attagene CIS-FACTORIAL HepG2 Assay for human Liver X Receptor (LXR), DR4 submotif (AID 2282929). Conditions: HepG2 Attagene DR4 cis-reporter, mRNA transcription; actives raise or lower the signal. In a few lines: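 Cells were transfected with multiple reporter transcription units, exposed to chemicals for 24 hours, then lysed for RNA. Reporter mRNA induction was measured by RT-PCR with capillary electrophoresis detection and fitted in both directions relative to DMSO.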

The target of assay [5] is Aryl hydrocarbon receptor (Homo sapiens) (UniProt P35869). Nature of the assay: ATG_Ahr_CIS: Attagene CIS-FACTORIAL HepG2 Assay for human Aryl Hydrocarbon Receptor (Ahr) (AID 2282930). The settings on record: HepG2 AhR cis-factorial reporter transcription; actives raise or lower the signal. In a few lines:
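Following 24 h of chemical dosing, transfected HepG2 liver cells with cis-driven reporter units were lysed for RNA; reporter mRNA was quantified via RT-PCR and capillary electrophoresis, and responses fitted bidirectionally from DMSO.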

Assay [6] in a line: ATG_AP_1_CIS: Attagene CIS-FACTORIAL HepG2 Assay for human Activator Protein 1 (AP-1) (AID 2282931). Conditions: HepG2 Attagene cis-factorial AP-1 reporter mRNA; actives raise or lower the signal. In a few lines: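 Endogenous transcription-factor activity in human HepG2 liver cells is read through a cis-promoter reporter transcript, sampled 24 h after dosing. Detection uses RT-PCR with capillary electrophoresis; values come from bidirectional fitting relative to DMSO.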

The nature of assay [7]: ATG_AP_2_CIS: Attagene CIS-FACTORIAL HepG2 Assay for human Activator Protein 2 (AP-2) (AID 2282932). Conditions: HepG2 AP-2 cis-reporter, Attagene transcription factor profiling; actives raise or lower the signal. In a few lines:
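HepG2 cells were transiently transfected with multiple cis-promoter reporter transcription units and dosed for 24 h. Reporter mRNA was measured by RT-PCR with capillary electrophoresis fluorescence; bidirectional fits relative to DMSO baseline.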

Assay [8] in a line: ATG_BRE_CIS: Attagene CIS-FACTORIAL HepG2 Assay for human Bone Morphogenetic Protein (BMP) Response Element (BRE) (AID 2282933). The settings on record: HepG2 BMP response element reporter, Attagene transcription factor profiling; actives raise or lower the signal. In a few lines: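 Transient MRTU transfection of human HepG2 liver cells; 24 h compound treatment; total RNA isolated, reverse-transcribed, PCR-amplified, 6-FAM labelled, HpaI-cut, capillary electrophoresis. DMSO = negative control/baseline, bidirectional fit.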

Assay [9] concerns the target Transcription factor E2F1 (Homo sapiens) (UniProt Q01094). Nature of the assay: ATG_E2F_CIS: Attagene CIS-FACTORIAL HepG2 Assay for human E2F Transcription Factor 1 (AID 2282935). The settings on record: HepG2 Attagene cis-reporter, E2F reporter RNA transcripts; actives raise or lower the signal. In a few lines: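 HepG2 cells transiently transfected with multiplexed cis-element reporter units, dosed for 24 h. Reporter mRNA measured by RT-PCR, 6-FAM primer-extension labeling, HpaI digestion and capillary electrophoresis; bidirectional fit versus DMSO baseline.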

Assay [10] is described as follows: ATG_E_Box_CIS: Attagene CIS-FACTORIAL HepG2 Assay for human Enhancer Box (E-box) (AID 2282936). The settings on record: HepG2 E-box cis-reporter transcription, actives raise or lower the signal. In a few lines: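 HepG2 cells transiently transfected with multiplexed cis-element reporter units sensing endogenous transcription factor activity; 24 h compound exposure. Reporter mRNA measured by RT-PCR, 6-FAM primer extension, HpaI digestion and capillary electrophoresis; bidirectional fit versus DMSO.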

Assay [11] is described as follows: ATG_M_61_CIS: Attagene CIS-FACTORIAL HepG2 Assay for M61 Transcription Factor (Internal Marker) (AID 2282937). Conditions: HepG2 Attagene CIS-FACTORIAL M61 internal marker reporter; actives raise or lower the signal. In a few lines: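 Cells were transfected with reporter units under cis-regulatory promoters, treated with chemicals for 24 h, then lysed for RNA. Reporter transcripts were quantified by RT-PCR and capillary electrophoresis, and activity was fitted bidirectionally against DMSO.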

Assay [12] can be described thus: ATG_EGR_CIS: Attagene CIS-FACTORIAL HepG2 Assay for human Early Growth Response 1 (EGR1) (AID 2282938). Conditions: HepG2 Attagene CIS-FACTORIAL EGR reporter mRNA; actives raise or lower the signal. In a few lines: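 Endogenous TF activity in HepG2 liver cells was gauged through cis-promoter reporter constructs transiently transfected. After 24 h dosing, reporter mRNA was quantified by RT-PCR and capillary electrophoresis, and curves fitted in both directions versus DMSO.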

The nature of assay [13]: ATG_M_19_CIS: Attagene CIS-FACTORIAL HepG2 Assay for M19 Transcription Factor (Internal Marker) (AID 2282939). Conditions: HepG2 Attagene CIS-FACTORIAL M19 internal marker reporter; actives raise or lower the signal. In a few lines:
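Transfect HepG2 with MRTU reporter library → dose chemical, 24 h → isolate total RNA, reverse-transcribe with oligo(dT) → PCR, 6-FAM label, HpaI cut (2 h, 37 C) → capillary electrophoresis. Bidirectional fit vs DMSO.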

A short description of assay [14]: ATG_Ets_CIS: Attagene CIS-FACTORIAL HepG2 Assay for human Erythroblast Transformation Specific (ETS) (AID 2282941). The settings on record: HepG2 ETS cis-reporter transcription, actives raise or lower the signal. In a few lines: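 HepG2 cells transfected with multiple cis-regulated reporter units measuring endogenous ETS-driven transcription, 24 h after dosing. Reporter mRNA quantified by RT-PCR with capillary electrophoresis; bidirectional fit relative to DMSO.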

Assay [15] addresses Hepatocyte nuclear factor 3-beta (Homo sapiens) (UniProt Q9Y261). Put plainly: ATG_FoxA2_CIS: Attagene CIS-FACTORIAL HepG2 Assay for human Forkhead box A2 (FOXA2) (AID 2282942). The settings on record: HepG2 cis-reporter transcription factor activity, 24 h; actives raise or lower the signal. In a few lines: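 Endogenous transcription factor activity was read in HepG2 cells carrying transiently transfected cis-promoter reporter units. After 24 h dosing, reporter mRNA was quantified by RT-PCR and capillary electrophoresis, and values fitted bidirectionally versus DMSO.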

The nature of assay [16]: ATG_FoxO_CIS: Attagene CIS-FACTORIAL HepG2 Assay for human Forkhead box O (FoxO) (AID 2282943). Conditions: HepG2 Attagene cis-reporter, FoxO element, mRNA; actives raise or lower the signal. In a few lines:
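24 h chemical exposure, HepG2 with transient cis-MRTU transfection. RNA extraction, oligo(dT) RT, reporter-specific PCR, primer-extension labelling, HpaI digestion, CE fragment analysis; bidirectional fit, DMSO baseline.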

The nature of assay [17]: ATG_GLI_CIS: Attagene CIS-FACTORIAL HepG2 Assay for human Zinc Finger Protein GLI1 (AID 2282945). Conditions: HepG2, Attagene cis-factorial reporter mRNA, GLI element; actives raise or lower the signal. In a few lines: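 HepG2 cells transiently transfected with cis-promoter multiplexed reporter units report endogenous transcription factor activity. After 24 h chemical exposure, reporter mRNA was quantified by RT-PCR, 6-FAM labelling, HpaI digestion and capillary electrophoresis, with bidirectional fitting against DMSO.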

Assay [18] is described as follows: ATG_GATA_CIS: Attagene CIS-FACTORIAL HepG2 Assay for human GATA Binding Protein (AID 2282944). Conditions: HepG2 GATA cis-element reporter, Attagene multiplex mRNA; actives raise or lower the signal. In a few lines: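 Transient MRTU transfection, HepG2, 24 h compound exposure. Total RNA → oligo(dT) RT → PCR → 6-FAM primer extension → HpaI cut → CE. Bidirectional fit vs DMSO.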

Sequence of Transcription factor E2F1 (Homo sapiens) (Q01094 whole entry, looked up): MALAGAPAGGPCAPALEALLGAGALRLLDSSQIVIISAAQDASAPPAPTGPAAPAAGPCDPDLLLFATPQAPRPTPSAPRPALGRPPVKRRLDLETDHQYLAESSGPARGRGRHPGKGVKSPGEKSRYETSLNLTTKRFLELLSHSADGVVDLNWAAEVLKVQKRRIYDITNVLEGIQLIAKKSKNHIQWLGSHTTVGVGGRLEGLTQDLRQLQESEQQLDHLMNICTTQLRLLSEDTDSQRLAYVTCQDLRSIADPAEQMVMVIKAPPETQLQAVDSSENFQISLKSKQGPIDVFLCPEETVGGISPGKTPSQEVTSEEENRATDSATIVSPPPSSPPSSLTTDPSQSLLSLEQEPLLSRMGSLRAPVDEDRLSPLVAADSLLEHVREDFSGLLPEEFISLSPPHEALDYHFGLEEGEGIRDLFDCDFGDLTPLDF
Sequence of Aryl hydrocarbon receptor (Homo sapiens) (P35869 whole entry, looked up): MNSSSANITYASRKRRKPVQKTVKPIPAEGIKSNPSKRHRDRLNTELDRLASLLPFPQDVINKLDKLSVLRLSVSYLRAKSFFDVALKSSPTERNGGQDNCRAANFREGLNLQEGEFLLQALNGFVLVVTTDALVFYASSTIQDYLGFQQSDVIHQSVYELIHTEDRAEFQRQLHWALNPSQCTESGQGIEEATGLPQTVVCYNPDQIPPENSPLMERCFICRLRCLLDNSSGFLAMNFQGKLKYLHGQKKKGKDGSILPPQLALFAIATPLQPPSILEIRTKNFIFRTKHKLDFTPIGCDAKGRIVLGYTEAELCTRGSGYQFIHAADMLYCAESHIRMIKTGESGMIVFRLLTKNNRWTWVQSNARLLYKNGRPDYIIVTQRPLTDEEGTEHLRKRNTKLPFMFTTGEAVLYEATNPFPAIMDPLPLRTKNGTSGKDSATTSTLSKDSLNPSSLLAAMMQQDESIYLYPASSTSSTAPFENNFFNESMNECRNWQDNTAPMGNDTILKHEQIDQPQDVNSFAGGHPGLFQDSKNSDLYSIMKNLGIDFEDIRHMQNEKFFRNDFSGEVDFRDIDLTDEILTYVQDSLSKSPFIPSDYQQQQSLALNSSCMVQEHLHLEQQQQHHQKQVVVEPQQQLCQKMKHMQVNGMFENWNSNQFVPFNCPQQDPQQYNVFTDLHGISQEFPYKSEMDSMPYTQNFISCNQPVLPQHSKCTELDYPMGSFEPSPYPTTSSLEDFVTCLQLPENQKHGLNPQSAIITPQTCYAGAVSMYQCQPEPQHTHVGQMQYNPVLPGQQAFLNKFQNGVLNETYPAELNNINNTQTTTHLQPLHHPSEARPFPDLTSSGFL
Sequence of Hepatocyte nuclear factor 3-beta (Homo sapiens) (Q9Y261 whole entry, looked up): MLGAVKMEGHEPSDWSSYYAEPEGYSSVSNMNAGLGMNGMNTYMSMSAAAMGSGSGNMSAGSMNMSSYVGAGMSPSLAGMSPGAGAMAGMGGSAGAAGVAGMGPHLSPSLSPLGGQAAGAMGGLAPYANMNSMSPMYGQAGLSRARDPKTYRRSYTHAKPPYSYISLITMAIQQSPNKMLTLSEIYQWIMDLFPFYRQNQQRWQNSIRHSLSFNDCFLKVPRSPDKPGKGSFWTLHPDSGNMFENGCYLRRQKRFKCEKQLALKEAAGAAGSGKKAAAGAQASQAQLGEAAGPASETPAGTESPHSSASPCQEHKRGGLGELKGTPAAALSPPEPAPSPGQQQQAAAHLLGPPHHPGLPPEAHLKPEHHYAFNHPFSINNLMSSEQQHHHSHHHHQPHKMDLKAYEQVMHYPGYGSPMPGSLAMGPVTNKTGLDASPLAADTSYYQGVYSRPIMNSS
Sequence of CCAAT/enhancer-binding protein beta (Homo sapiens) (P17676 whole entry, looked up, the tested form may be a part): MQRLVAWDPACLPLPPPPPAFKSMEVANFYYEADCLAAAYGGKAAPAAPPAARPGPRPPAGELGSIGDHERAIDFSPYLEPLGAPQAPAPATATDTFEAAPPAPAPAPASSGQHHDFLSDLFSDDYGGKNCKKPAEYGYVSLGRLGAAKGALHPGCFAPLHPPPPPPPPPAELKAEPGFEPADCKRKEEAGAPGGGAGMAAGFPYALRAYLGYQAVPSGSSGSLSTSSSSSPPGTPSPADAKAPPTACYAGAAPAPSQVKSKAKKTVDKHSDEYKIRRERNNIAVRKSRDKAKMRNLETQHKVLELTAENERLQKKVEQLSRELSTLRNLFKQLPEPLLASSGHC

A word on the AC50: it is the concentration at which the activity in the assay is half-maximal. For the molecule `Cc1ccc(C(=O)c2cc(O)c(O)c([N+](=O)[O-])c2)cc1`, the result in [1], in [2], in assay [4], in assay [5], in assay [6] and in [9] was inactive. For the same molecule, the molecule was classed as inactive in [11], in assay [12], in assay [13], in assay [14], in assay [15] and in assay [16]. Further, the outcome in assay [17] was inactive. In addition, the AC50 is 26.3 µM (active) in [3], 27.2 µM (active) in assay [7], 56 µM (active) in [8] and 27 µM (active) in [10].
As to `NC(=O)NC1NC(=O)NC1=O` (stereo unspecified), the result in [1], in assay [2], in assay [3], in [4], in [5] and in assay [6] was inactive. Besides, the molecule was classed as inactive in assay [7], in assay [8], in assay [9], in [10], in [11] and in assay [12]. The result in assay [13], in assay [15], in assay [16] and in assay [18] was inactive.
Take `C[Si](O[Si](C)(C)C)O[Si](C)(C)C`: the molecule was classed as inactive in assay [1], in [2], in assay [3], in [4], in [6] and in assay [7]. Also, the molecule was called inactive in assay [8], in assay [9], in assay [10], in assay [11], in [12] and in [13]. In addition, the molecule was classed as inactive in assay [14], in assay [15], in [16], in [18] and in assay [17]. The AC50 in assay [5] was 52.8 µM (active).
`OC[C@H]1O[C@H](O[C@]2(CCl)O[C@H](CCl)[C@@H](O)[C@@H]2O)[C@H](O)[C@@H](O)[C@H]1Cl`: the call in assay [1], in assay [2], in assay [3], in [4], in [5] and in assay [6] was inactive. For the same molecule, the call in assay [7], in assay [8], in [9], in [10], in assay [11] and in assay [12] was inactive. Moreover, the call in assay [13], in assay [14], in [15], in assay [16], in assay [18] and in assay [17] was inactive.
In the case of `COc1nc(C)nc(N)n1`, the molecule was classed as inactive in assay [1], in assay [2], in [3], in assay [4], in [5] and in [6]. The molecule was classed as inactive in assay [7], in assay [8], in assay [9], in assay [10], in [11] and in assay [12]. The outcome in [13], in assay [15], in [16], in [18] and in assay [17] was inactive.
In the case of `C=C(C)C(=O)OCc1ccccc1`, the molecule was classed as inactive in assay [1], in assay [2], in assay [3], in assay [4], in assay [5] and in [6]. For the same molecule, the result in assay [7], in [8], in assay [9], in assay [10], in assay [11] and in assay [12] was inactive. Besides, the molecule was called inactive in assay [14], in assay [16], in assay [18] and in [17].
As to `C=CCOC(=O)CCC1CCCCC1`, the call in assay [1], in assay [2], in [3], in assay [4], in [5] and in assay [6] was inactive. Further, the outcome in [7], in assay [8], in [9], in assay [10], in assay [11] and in assay [12] was inactive. Moreover, the outcome in assay [13], in assay [15], in assay [16], in assay [18] and in assay [17] was inactive.
`Nc1cc([N+](=O)[O-])ccc1Cl`: the call in assay [1], in assay [2], in assay [3], in assay [4], in [6] and in assay [7] was inactive. Moreover, the outcome in assay [8], in assay [9], in assay [10], in assay [11], in assay [12] and in assay [13] was inactive. Further, the call in assay [14], in assay [15], in assay [16] and in assay [17] was inactive. Also, the AC50 in assay [5] is 20.2 µM (active).
